Test results taken from PubChem BioAssay (NCATS).
Inconclusive results are not listed. Active and inactive are the calls of the source. Calls follow the shape of the dose curve; as a rule, active = well fitted cell-killing curve with a large enough effect; inconclusive = small, poorly fitted or top-dose-only effect, or effect the other way; inactive = flat fitted curve, though single readings scatter. *1 amine or outer side, *2 acyl side, *3 side chain or, on linkers, in order; H or OH if unused. Where a SMILES comes first, the peptide text is derived from it. Bridges are numbered along the chain shown (N, C = ends). [ ]: non-standard residue; d: D form. The star is where a group is joined. ξ: configuration not given here. ξhTyr(3S-OH,4S-OH,3'-OSO3H) = NC(C(=O)O)[C@H](O)[C@@H](O)c1ccc(O)c(OS(=O)(=O)O)c1; Orn(4R-OH,5R-OH) = O=C([C@H](C[C@@H](O)[C@@H](O)N[*:3])N[*:1])[*:2]; X2 = CCCCCOc1ccc(-c2cc(-c3ccc(C(=O)*)cc3)no2)cc1; X3 = C[C@H]1CN([*:1])C(C(=O)[*:2])[C@H]1O; ξGln(3R-OH) = NC(=O)C[C@@H](O)C(N)C(=O)O; ξPro(4R-OH) = O=C(O)C1C[C@@H](O)CN1; ξThr(3R) = C[C@@H](O)C(N)C(=O)O

Assays:
Assay in all cases: Primary qHTS to identify gynecologic anti-cancer compounds using libraries of approved drugs and bioactive compounds (AID 1345084); also: nearly all actives have a fitted effect of over 55% in size
Settings in all cases: Gynecologic cancer cell panel viability, ATPlite luminescence, 48 h; series mostly up to 57.5 µM
OV90 = test system: OV90
Method in brief: (§1)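 Cell viability after 48 h drug treatment, ATPlite luminescence readout; five doses.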

PA-1 = test system: PA-1
Method in brief: as §1

SKOV3 = test system: SKOV3
Method in brief: as §1

Tov-21-G = test system: Tov-21-G
Method in brief: as §1

Tov112D = test system: Tov112D
Method in brief: as §1
% is scaled to controls: 0 for no effect and ±100 for the full control effect.

C=C1CCC2C(C)(C(=O)O)CCCC2(C)C1CC/C(C)=C\CO (stereo not given)
inactive: Potency (OV90) | Potency (PA-1) | Potency (SKOV3) | Potency (Tov-21-G) | Potency (Tov112D)

CC1(C)CC[C@]2(C(=O)O[C@@H]3O[C@H](CO)[C@@H](O)[C@H](O)[C@H]3O)CC[C@]3(C)C(=CCC4[C@@]5(C)C[C@@H](O)[C@H](O)[C@@](C)(CO)C5[C@H](O)C[C@]43C)C2[C@@H]1O (stereo not given in full)
inactive: Potency (OV90) | Potency (PA-1) | Potency (SKOV3) | Potency (Tov-21-G) | Potency (Tov112D)

C[C@@H]1O[C@@H](O[C@H]2[C@H](O)[C@@H](O)[C@H](OC[C@H]3O[C@@H](OC(=O)[C@]45CCC(C)(C)C[C@H]4C4=CCC6[C@@]7(C)C[C@@H](O)[C@H](O)[C@@](C)(CO)C7[C@H](O)C[C@@]6(C)[C@]4(C)CC5)[C@H](O)[C@@H](O)[C@@H]3O)O[C@@H]2CO)[C@H](O)[C@H](O)[C@H]1O (stereo not given in full)
inactive: activity change, negative = cytotoxicity (OV90) -3.81% [at 11.6 µM] | activity change, negative = cytotoxicity (PA-1) 2.94% [at 11.6 µM] | activity change, negative = cytotoxicity (SKOV3) -6.07% [at 11.6 µM] | activity change, negative = cytotoxicity (Tov-21-G) -3.2% [at 11.6 µM] | activity change, negative = cytotoxicity (Tov112D) -3.4% [at 11.6 µM]

CCCCCOc1ccc(-c2cc(-c3ccc(C(=O)N[C@H]4C[C@@H](O)[C@@H](O)NC(=O)C5[C@@H](O)[C@@H](C)CN5C(=O)C([C@H](O)CC(N)=O)NC(=O)C([C@H](O)[C@@H](O)c5ccc(O)c(OS(=O)(=O)O)c5)NC(=O)C5C[C@@H](O)CN5C(=O)C([C@@H](C)O)NC4=O)cc3)no2)cc1 (stereo partly drawn) (X2-[Orn(4R-OH,5R-OH)][ξThr(3R)][ξPro(4R-OH)][ξhTyr(3S-OH,4S-OH,3'-OSO3H)][ξGln(3R-OH)][X3]; lactam 1-C)
inactive: Potency (OV90) | Potency (PA-1) | Potency (SKOV3) | Potency (Tov-21-G) | Potency (Tov112D)

COC1OC(O)C2(CCC3(O2)C(C)CC2OC(=O)C4(C)CCCC3(C)C24)C1O (stereo not given)
inactive: Potency (OV90) | Potency (PA-1) | Potency (SKOV3) | Potency (Tov-21-G) | Potency (Tov112D)

CCC(C)/C=C(C)/C=C/C1=CC2=CC(=O)C(C)(O)C(OC(C)=O)C2CO1 (stereo not given)
inactive: Potency (OV90) | Potency (PA-1) | Potency (SKOV3) | Potency (Tov-21-G) | Potency (Tov112D)

O=C(O)CC1CCC(c2ccc(NC(=O)c3nnc(Nc4ccc(F)c(F)c4)o3)cc2)CC1 (stereo not given)
inactive: Potency (OV90) | Potency (PA-1) | Potency (SKOV3) | Potency (Tov-21-G) | Potency (Tov112D)

CC1CC(=O)C2C(O)(C1)CC(O)C13OC1c1c(O)cccc1C(=O)C23O (stereo not given)
inactive: Potency (OV90) | Potency (PA-1) | Potency (SKOV3) | Potency (Tov-21-G) | Potency (Tov112D)

CC1CCC2(C(=O)OC3OC(CO)C(O)C(O)C3O)CCC3(C)C(=CCC4C5(C)CCC(O)C(C)(CO)C5CCC43C)C2C1(C)O (stereo not given)
inactive: Potency (OV90) | Potency (PA-1) | Potency (SKOV3) | Potency (Tov-21-G) | Potency (Tov112D)

CC1CC(=O)C2=C(O1)OC1(C)CCC3C(C)(C)C4OC4C(=O)C3(C)C1C2 (stereo not given)
inactive: Potency (OV90) | Potency (PA-1) | Potency (SKOV3) | Potency (Tov-21-G) | Potency (Tov112D)

O=C(/C=C/c1ccc(O)c(O)c1)O[C@H]1[C@@H]2C=CO[C@@H](O[C@@H]3O[C@H](CO)[C@@H](O)[C@H](O)[C@H]3O)[C@@H]2[C@@]2(CO)O[C@@H]12
inactive: Potency (OV90) | Potency (PA-1) | Potency (SKOV3) | Potency (Tov-21-G) | Potency (Tov112D)

CC1(C)C[C@H](O)C[C@@]2(C)[C@H]1[C@H](O)C=C1COC(=O)[C@@]12O
inactive: Potency (OV90) | Potency (PA-1) | Potency (SKOV3) | Potency (Tov-21-G) | Potency (Tov112D)

C/C=C(/C)C(=O)O[C@H]1C[C@]2(C)O[C@@H]2[C@@H](OC(C)=O)[C@@]2(C)CC[C@@](O)(C(C)C)[C@H]12
inactive: Potency (OV90) | Potency (PA-1) | Potency (SKOV3) | Potency (Tov-21-G) | Potency (Tov112D)

CC(=O)O[C@H]1[C@H](O[C@H]2CC[C@]34C[C@]35CC[C@]3(C)[C@@H]([C@@]6(C)CC[C@@H](C(C)(C)O)O6)[C@@H](O)C[C@@]3(C)[C@@H]5C[C@H](O[C@@H]3O[C@H](CO)[C@@H](O)[C@H](O)[C@H]3O)[C@H]4C2(C)C)OC[C@@H](OC(C)=O)[C@@H]1O
inactive: Potency (OV90) | Potency (PA-1) | Potency (SKOV3) | Potency (Tov-21-G) | Potency (Tov112D)
